Screening results: PubChem BioAssay, National Center for Advancing Translational Sciences (NCATS)
PI4K2A inh: qHTS for small molecular inhibitors of PI4K2A. Phosphatidylinositol 4-kinase type 2-alpha (Homo sapiens), Q9BTU6. purified PI4K2A, ADP-Glo luminescence, 1 h; active compounds read low. activity change, negative = inhibition, % at 76.9 µM. actives 0.13% (n = 420,000). AID 1346378, 2018; in the data active = activity change below about -50%; inconclusive = mostly about -30% to -49%;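 also: -100% = wells without enzyme as full effect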
Target sequence (Q9BTU6 whole entry, looked up): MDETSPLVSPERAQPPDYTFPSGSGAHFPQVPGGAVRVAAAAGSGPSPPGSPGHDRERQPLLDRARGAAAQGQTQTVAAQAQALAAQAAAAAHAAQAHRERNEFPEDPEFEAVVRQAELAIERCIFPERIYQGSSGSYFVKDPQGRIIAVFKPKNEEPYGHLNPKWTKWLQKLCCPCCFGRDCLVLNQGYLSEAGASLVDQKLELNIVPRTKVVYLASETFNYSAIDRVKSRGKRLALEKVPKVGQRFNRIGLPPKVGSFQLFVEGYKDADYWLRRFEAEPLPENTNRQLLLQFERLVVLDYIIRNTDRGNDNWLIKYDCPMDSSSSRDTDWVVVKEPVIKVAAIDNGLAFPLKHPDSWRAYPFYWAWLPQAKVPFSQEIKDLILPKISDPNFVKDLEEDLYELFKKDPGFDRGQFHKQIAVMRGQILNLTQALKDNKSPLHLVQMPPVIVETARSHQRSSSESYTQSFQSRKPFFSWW
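Compounds are screened against recombinant PI4K2A using PI as substrate and ATP, the latter dispensed at 300 microM. Reactions run one hour at ambient temperature before ADP-Glo detection; full inhibition defined by wells lacking enzyme.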
KB-V1 cytotox: qHTS assay for MDR1-selective chemotherapeutics: Primary screen using the drug-selected MDR subline cells KB-V1. KB-V1 MDR cells viability, CellTiter-Glo, 72 h. AID 1347076, 2019. actives 3.4% (n = 400,000). Potency, µM (top dose mostly 46.1 µM), hits mostly cytotoxic; also: potency is read from the fitted curve at half-maximal effect; nearly all actives have a fitted effect of over 60% in size
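Potencies derive from concentration-effect curves fitted to normalized luminescence (CellTiter-Glo) of KB-V1 cells treated for 72 h at 37 degrees C in phenol-red-free DMEM containing 10% FBS.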
Nrf2 inh: Nrf2 qHTS screen for inhibitors; A549 ARE-Fluc reporter, luciferase luminescence, 18-24 h; actives 2.1% (n = 360,000); Potency, µM (top dose mostly 46 µM), inactives show at the highest dose activity change, negative = inhibition, actives largely listed as inhibitors; also: potency is read from the fitted curve at half-maximal effect; nearly all actives have a fitted effect of over 60% in size
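Quantitative HTS in A549 cells stably bearing an antioxidant response element-firefly luciferase construct. Inhibition of Nrf2-driven transcription was scored by luminescence after 18-24 h of compound exposure at 37 °C.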
A549 viability: Nrf2 qHTS screen for inhibitors: counterscreen for cytotoxicity; A549 ARE-Fluc cells, CellTiter-Fluor viability, 18-24 h; AID 504648, 2011; Potency, µM (series often up to 46 µM), for inactives: at the top dose activity change, negative = cytotoxicity, most hits filed as inhibitors; actives 0.16% (n = 390,000); also: potency is read from the fitted curve at half-maximal effect
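Cytotoxicity counterscreen: CellTiter-Fluor fluorescence was measured in A549 ARE_Fluc cells after 18-24 h of compound exposure in a concentration series. The subsequent BugLite luminescent read reports ARE-luciferase activity.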
KB-3-1 tox: qHTS assay for MDR1-selective chemotherapeutics: Primary screen using the parental adenocarcinoma cell KB-3-1. KB-3-1 viability, CellTiter-Glo ATP luminescence, 72 h. Potency, µM (series often up to 46.1 µM), most hits filed as cytotoxic. actives 1.4% (n = 400,000). AID 1347075, 2019; also: potency is read from the fitted curve at half-maximal effect; nearly all actives have a fitted effect of over 60% in size
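Parental KB-3-1 adenocarcinoma cells in phenol-red-free DMEM with 10% FBS were pin-treated with compounds at several concentrations, incubated 72 h at 37 °C, and viability read by CellTiter-Glo luminescence; concentration-effect curves were fitted after normalization.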
Giardia kill: Small Molecules that selectively kill Giardia lamblia: qHTS | Giardia lamblia trophozoite viability | activity change, % at 7.66 µM, hits read low | actives 0.15% (n = 340,000) | AID 540267, 2011; in the data active = activity change below about -80%; inconclusive = between about -30% and that limit;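 also: parasites exposed to compound for two days anaerobically before the ATP read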
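Each well holds 100 Giardia trophozoites and compound. After two days (48 hrs) at 37 deg C in anaerobic conditions, ATP is quantified by luminescence.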
An asterisk follows results filed as active; i = inactive; u = inconclusive; x = no result shown. Compounds with a hit are over-represented: about 5.7% of the library has one in this group of screens. Unless noted, calls follow the shape of the dose curve; as a rule, active = well fitted curve in the direction sought with a large enough effect; inconclusive = small, poorly fitted or top-dose-only effect, or another doubt; inactive = no such curve, though single readings can be large; an effect the other way counts as inactive or inconclusive. Unless noted, % is scaled to controls: 0 for no effect and ±100 for the full control effect.

SMILES | PI4K2A inh | KB-V1 cytotox | Nrf2 inh | A549 viability | KB-3-1 tox | Giardia kill
CCOC(=O)c1c(C)oc2nc(C)nc(N(C)Cc3ccccc3)c12 | -5 | i | 13µM* | 7% | i | x
COc1ccc(CN(CCN2CCOCC2)C(=O)c2ccc(F)cc2Cl)cc1OC | -9 | x | x | x | x | x
O=C(CCn1nnc2ccccc21)Nc1nnc(COc2ccccc2F)s1 | 15 | i | -5% | -6% | i | -1
CCOCCOC(=O)c1[nH]c2c(c1C)C(=O)CC(c1ccc(OC)c(OC)c1)C2 (stereo not given) | -1 | u | 21µM* | -1% | i | 6
Cc1ccc2cc(C#N)c(NCCNC(=S)NCCCN(C)C)nc2c1C | -8 | i | 11% | 5% | i | -10
CN(C)S(=O)(=O)c1ccc(NC(=O)c2cc(F)c(F)cc2Cl)cc1 | 1 | 23µM* | -8% | -3% | i | -7
COc1ccc(NC(=O)c2sc(=O)n(Cc3ccc4ccccc4c3)c2C)cc1OC | -1 | u | x | x | i | x
Clc1ccc([C@H]2OC[C@@]3(CNCCc4c[nH]c5ccccc45)CS[C@H](c4ccc(Cl)cc4)N23)cc1 | -3 | x | x | x | x | x
CN(C)CCOCCOc1ccc(Cl)cc1C(C)(C)C | -1 | u | 30% | 10% | i | -6
Cc1cccc(C(=O)N[C@H](C(=O)Nc2ncc(C)s2)C(C)C)c1 | 2 | 16µM* | u | -12% | u | 7
COCCCNC(=O)C[C@H]1C[C@@]2(C(=O)OC)C(=C[C@H](C(C)C)O[C@@H]2C2CC2)N(Cc2cccc3ccccc23)C1=O | 0 | x | x | x | x | x
O=C(CSc1ccccc1)Nc1nc2ccccc2[nH]1 | 1 | u | u | 0% | 15µM* | -2
COc1cccc(OCC(=O)N(C)Cc2nc(-c3cccc(C)c3)no2)c1 | -1 | 23µM* | -15% | u | i | 9
O=C(C1CCN(c2cncnc2)CC1)N1CCCC1 | 1 | x | x | x | x | x
Cc1ccc(N2C(=O)CSC23C(=O)N(Cc2ccccc2F)c2ccccc23)cc1F (stereo not given) | 3 | 10µM* | u | -16% | u | x
Cc1ccc(NC(=O)c2ccc(F)cc2)cc1S(=O)(=O)N1CCCCCC1 | 5 | i | u | -9% | i | -11
O=C(C1c2ccccc2Oc2ccccc21)N1CCN(c2ccc(Cl)cc2)CC1 | 0 | u | 26µM* | u | u | 18
N#C/C(=C/c1cccc(C(F)(F)F)c1)c1nc(CCN2C(=O)c3ccccc3C2=O)cs1 | 7 | 21µM* | 2% | -5% | i | -15
COc1ccc2cc3c(N)nn(C(=O)c4ccc(F)cc4)c3nc2c1 | -8 | u | 5.8µM* | -26% | i | -11
CCCN1C(C(=O)c2ccccc2)=C(OC(=O)COc2ccccc2)c2ccccc2S1(=O)=O | 0 | x | 23µM* | u | x | x
O=C(Cc1ccccc1)Nc1nc2ccccc2[nH]1 | 8 | i | 10% | -2% | i | 16
Cc1ccc(NS(=O)(=O)c2cccc(C(=O)NC3CCN(Cc4ccccc4)CC3)c2)cc1 | 2 | u | u | -14% | u | -14
c1ccc(-c2csc3ncnc(NCCCN4CCOCC4)c23)cc1 | -6 | 8.2µM* | u | -5% | i | -5
COc1ccc(CN2CN=C(Nc3nc4ccccc4s3)NC2)cc1 | 4 | 4.6µM* | u | -11% | i | 5
CCCCOc1ccc(Cn2c(=O)oc3ccc(C)cc32)cc1 | -3 | i | -2% | -2% | i | x
SMILES | PI4K2A inh | KB-V1 cytotox | Nrf2 inh | A549 viability | KB-3-1 tox | Giardia kill
CCCC(=O)c1ccc(N2CCN(C(=O)c3ccc(Br)cc3)CC2)c(F)c1 | 13 | i | u | -19% | i | -6
Nc1nc(-c2ccco2)nn1C(=O)c1ccccc1 | 22 | u | -14% | -7% | i | 3
c1ccc(P(c2ccccc2)c2cnc3ccccn23)cc1 | x | x | -2% | -1% | x | x
O=C(Nc1nc(-c2cccs2)cs1)c1ccc(S(=O)(=O)N2CCCCC2)cc1 | 1 | u | 21µM* | -5% | i | 5
O=C(CSc1nc2ccccc2c(=O)n1CCC(=O)N1CCCCC1)NCc1ccccc1 | -5 | 2.1µM* | 7% | -7% | i | -25
CCN(CC)S(=O)(=O)c1ccc2c(c1)nc(CCC(=O)Nc1ccccc1Cc1ccccc1)n2CC | 2 | 21µM* | u | -5% | i | 12
CCOc1ccc(S(=O)(=O)Nc2cccc(C(=O)N3CCN(c4ccccn4)CC3)c2)cc1 | 1 | u | x | x | i | x
CC1=C(C(=O)OC2CCCCCC2)C(c2c(Cl)cccc2Cl)CC(=O)N1 (stereo not given) | -13 | i | 21µM* | -10% | i | x
Cc1ccc(C(=O)N(C)CCOc2ccccc2)cc1S(=O)(=O)N1CCCCC1 | 1 | i | 21µM* | -17% | i | -5
CC(C)c1ccc(NC(=O)O[C@H]2CC[C@@]34CCCN3C(=O)CCC[C@H]4[C@H]2C)cc1 | 5 | x | x | x | x | x
CCc1ccc(NC(=O)Cn2c(SCc3ccc(C)cc3)nc3ccncc32)cc1 | x | i | 19% | -1% | i | -5
O=C(Nc1nc(-c2ccc(Cl)cc2)cs1)NC1CCCCC1 | -2 | 13µM* | u | -12% | u | 7
Cc1oc(-c2ccc(-c3ccccc3)cc2)nc1CN1CCN(CC(=O)N(C)C)CC1 | -3 | i | u | 0% | i | 3
Cc1cc(C)cc(NC(=O)Nc2ccc3c(c2)N(C)C(=O)CS3)c1 | -13 | i | u | 12% | u | -1
COc1c([N+](=O)[O-])ccc(N)c1N | x | i | x | x | i | x
CCn1c(CCC(=O)Nc2cc(F)ccc2C)nc2cc(S(=O)(=O)N(C)C)ccc21 | -3 | i | -13% | 5% | i | -3
COc1ccc(NC(=O)c2cc3ccccn3n2)cc1 | 0 | u | -13% | 11% | i | u
COc1ccccc1OCCNC(=O)c1ccccc1C | -10 | i | 12% | -21% | i | -19
CC12C=CC(=O)C=C1CCC1C2C(=O)CC2(C)C1CCC2(O)C(=O)CO (stereo not given) | -6 | i | 0.29µM* | 1% | i | 0
